Compounds with a hit are over-represented: about 21% of the library has one in this group of screens.
Pf growth 96h: P. falciparum growth inhibition at 96 hours; P. falciparum luciferase reporter growth, 96 h; Potency, µM (titrated, usually from 28.7 µM), hits mostly inhibitors; actives 6.9% (n = 320,000); AID 504834
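Erythrocytes infected with luciferase-expressing P. falciparum were dispensed at 2% hematocrit and 0.05% parasitemia (final), then incubated with compounds 96 hours at 37 C in 5% CO2. Luminescence after detection reagent addition reported growth.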
NS1 function inh: inhibitors of influenza NS1 protein function; Potency, µM (titrated, usually from 46.1 µM); actives 0.4% (n = 270,000); calls by dose curve; also: actives are rising curves; nearly all actives have a fitted effect of over 50% in size
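Compounds were scored for reversing the slow growth caused by influenza A NS1 in S. cerevisiae, measured by optical density at 600 nm. Assay medium contained 2% galactose at pH 6.0; NS1-free yeast of the same strain were the positive control.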
Pf growth 48h: inhibits P. falciparum growth in the first generation, 48 h | P. falciparum luciferase growth in erythrocytes, 48 h | Potency, µM (titrated, usually from 28.7 µM), actives largely listed as inhibitors | actives 5.9% (n = 310,000) | AID 504832
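Compounds are pin-transferred into medium, infected erythrocytes (2% hematocrit, 0.1% parasitemia final) are added, and plates sit one parasite generation at 37 C in 5% CO2. Detection reagent is then added and luminescence measured.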
Cycloheximide cs: affects cycloheximide protein synthesis inhibition readout, counter-screen; actives 12% (n = 300,000); cell reporter, cycloheximide protein synthesis inhibition counterscreen; max response, %; AID 2314; in the data active = max response mostly above about 13%, no sharp cut-off; inactive = mostly below about 14%; also: read at 38.3 µM for the half of the compounds with a filed dose
Shiga toxin inh: inhibitors of Shiga toxin in Vero cells; Vero cells, Shiga toxin protein synthesis inhibition reporter; inhibition, % at 38.7 µM; actives 9.2% (n = 290,000); in the data active = inhibition mostly above about 28%, no sharp cut-off; inactive = mostly below about 43%
Numbers stand for hits; 0 = inactive; ? = inconclusive; - = no result shown; [ ] = dose if it differs, or a comment. Unless noted, calls follow the shape of the dose curve; as a rule, active = well fitted inhibition curve with a large enough effect; inconclusive = small, poorly fitted or top-dose-only effect, or another doubt; inactive = no such curve, though single readings can be large or run the other way.

SMILES	Pf growth 96h	NS1 function inh	Pf growth 48h	Cycloheximide cs	Shiga toxin inh
COc1ccc(CNC(=O)C(=O)NCCCn2ccnc2)cc1	0	0	0	0	0
Cc1cccc(CN2CCC(N3CC(C)OC(C)C3)CC2)c1 (stereo unspecified)	11.7µM	0	0	0	0
O=C(CSc1ccc([N+](=O)[O-])cn1)Nc1ccc2c(c1)OCO2	0	0	0	0	0
CC(=O)NC(O)C(=O)c1ccccc1 (stereo unspecified)	0	0	0	0	0
COc1ccc(/C=C2\CCC(C3CCCC3)C2=O)c(OC)c1OC (stereo unspecified)	?	0	0	0	0
Oc1c(CN2CCCCC2)cc(Br)c2cccnc12	?	0	2.6µM	0	0
COc1ccc(NC(=O)COC(=O)/C=C/c2cnc3ccccc3n2)cc1	0	0	0	0	0
O=C(NC1CC1)C1CCN(c2ccc(S(=O)(=O)N3CCOCC3)cc2)CC1	0	0	4.15µM	0	0
Nc1nonc1-n1nnc(C(=O)N/N=C/c2ccc(OCc3ccccc3)cc2)c1CN1CCCCC1	0	0	0	0	0
N#Cc1c(-c2ccccc2)nc(SCc2cccc(Cl)c2)[nH]c1=O	0	0	0	0	0
Nc1ccccc1C(=O)NCc1ccc(Cl)cc1	0	0	0	0	0
Cc1ccc(/C=C/C(=O)c2ccc(N3CCOCC3)cc2)s1	0	-	0	26.9	0
Cc1ccccc1N1C(=O)CC(Sc2nnc(-c3ccccc3)o2)C1=O (stereo unspecified)	0	0	0	19	0
Cc1nc2sc3c(c2c(=N)n1N)CC(C)(C)OC3	0	0	0	0	0
CCCCCOc1ccc(Cl)cc1CN1CCOCC1	?	0	-	24	0
CCC(=O)N1CCc2cc(S(=O)(=O)CCC(=O)NCc3ccccc3OC)ccc21	0	0	0	0	0
COc1ccc(NC(=O)Cc2coc3ccc4ccccc4c23)cc1S(=O)(=O)N1CCOCC1	?	0	0	0	0
Cc1cc(NC(=O)CCNS(=O)(=O)c2cc(Br)cnc2N)ccc1Br	?	0	-	0	0
COC(=O)c1cccc(NC(=O)NC(=O)c2ccccc2Cl)c1	0	0	0	0	0
Cc1cccc(-n2c(CCCN3C(=O)c4ccccc4C3=O)nc3ccccc3c2=O)n1	0	0	0	0	0
COCCn1c(C)cc(/C=C2\NC(=S)N(C)C2=O)c1C	?	0	?	17.2	46.9
COC(=O)c1ccccc1NC(=O)Cc1nc(-c2ccccc2)sc1-c1ccc(C)cc1	?	0	?	33	35
CNC(=S)NNC(=O)c1sccc1OCc1ccc(Cl)cc1Cl	0	0	0	0	0
COc1ccccc1NC(=O)COC(=O)c1cnccn1	-	0	0	0	0
Cc1ccc(C2/C(=C(\O)c3cnn(-c4ccccc4)c3C)C(=O)C(=O)N2CCN(C)C)o1 (stereo unspecified)	0	0	?	0	0
SMILES	Pf growth 96h	NS1 function inh	Pf growth 48h	Cycloheximide cs	Shiga toxin inh
COC(=O)c1cccc(NC(=O)C2COc3ccccc3O2)c1 (stereo unspecified)	-	0	0	33	66
Cc1cc(OC(=O)Cc2cccc3ccccc23)c([N+](=O)[O-])c(=O)[nH]1	0	0	0	0	0
Cc1ccccc1C(=O)O/N=C(\N)c1ccc([N+](=O)[O-])cc1	?	0	0	32	-
CC(C)=CCC/C(C)=C/COc1ccc2ccc(=O)oc2c1	0	0	0	0	0
Cc1cc(C)nc(NC(=O)NC(=O)c2ccccc2)n1	?	0	0	0	0
Cc1ccc(C)c(NC(=O)CN2C(=O)CC(C)S(=O)(=O)c3ccccc32)c1 (stereo unspecified)	0	0	0	0	0
CC1(C)N=C(N)N=C(N)N1c1ccc(F)cc1F	9.3µM	0	?	0	0
Cc1cccc(NC(=O)c2cc(NC(=O)c3ccco3)ccc2Cl)n1	0	0	0	0	21
COC(=O)c1cccc(C23CC4(C2)[C@H](CN(CC2CCCCC2)[C@@H]4c2ccccc2)C3c2ccccc2)c1 (stereo partly specified)	4.1µM	0	10µM	0	0
O=C1CN(C(=O)C2CCCC2)CCN1	0	0	0	0	0
O=C(Nc1ccc(OCC(=O)N2CCOCC2)cc1)c1ccccc1F	?	0	0	21.2	0
CCOC(=O)c1c(C)nc2c(c1-c1cc(OC)ccc1OC)C(=O)CC(C)(C)C2	0	0	0	0	0
Cc1ccc(NC(=O)CCn2cc(C(F)(F)F)ccc2=O)cc1	0	0	0	0	0
CC(C)Cc1nnc(NC(=O)C23CC4CC(CC(C4)C2)C3)s1	?	0	?	0	0
COc1ccc(C2CC(=O)C(C3NCCc4ccccc43)=C(O)C2n2cncn2)cc1 (stereo unspecified)	0	-	17µM	0	0
CCC1CCCCN1S(=O)(=O)c1ccc(C(=O)Nc2nnc(-c3cccs3)o2)cc1 (stereo unspecified)	0	0	10µM	0	0
CC1=NCCN1CCNC(=O)Nc1ccc(F)cc1	0.41µM	0	0	0	0
Cc1ccc(Nc2ncc3c(n2)CC(C)(C)CC3=O)cc1	0	0	0	34	118
Cc1ccc(-c2nnc(-c3ccc(NC(=O)Cc4cccs4)cc3)o2)cc1	0	0	0	0	0
O=C(O)c1cc(Cl)ccc1-c1ccc(/C=C/c2cc(C(F)(F)F)[nH]c(=O)n2)o1	9.3µM	0	0	0	0
Cc1nc2ccccc2c(=O)n1-c1ccc([N+](=O)[O-])cc1	14.7µM	0	0	41.6	63.9
COc1ccc(-c2nc3ccccc3n2Cc2ccc(C)cc2)cc1	?	0	?	41.7	44.0
O=C(Nc1ccc2c(c1)OCO2)C1CCCN(S(=O)(=O)c2cccs2)C1 (stereo unspecified)	?	0	0	0	0
O=C(Nc1ccccc1)N1CCCC1	0	0	-	0	0
COc1cc2c(cc1OC)C(c1ccccc1)CC2=O (stereo unspecified)	0	0	0	0	0
SMILES	Pf growth 96h	NS1 function inh	Pf growth 48h	Cycloheximide cs	Shiga toxin inh
N/C(=N\OC(=O)c1ccccc1Br)c1cccc([N+](=O)[O-])c1	0	0	-	52	118
Cc1ccc(C(=O)COC(=O)c2ccc(O)cc2)cc1	0	0	0	33	94
COc1cc(C)ccc1OCCON1C(=O)CCC1=O	0	0	0	32	0
O=c1[nH]c(=S)[nH]c2c1CN(CCCN1CCOCC1)CN2	-	0	-	-	-
CC1CC(=O)N(c2ccc(NCCc3ccc(O)cc3)c([N+](=O)[O-])c2)C1=O (stereo unspecified)	0	-	?	22	41
COc1ccc2c(c1)C(c1ccc(C)o1)=NNC(c1ccccc1)=N2	0	0	?	42.5	95.8
Cc1cccc(-c2nc3ccccc3c(=O)n2NC(=O)c2ccc([N+](=O)[O-])c(C)c2)c1	0	0	0	0	0
O=C1NC(=Nc2ccc3ccccc3c2)S/C1=C/c1ccco1	0[5.75 µM]	-	0	0	0
